Several values for one entry are separate records, joined by “and”; a condition that tells them apart may be missing. Identical values can stand only once. The whole screen tested about 5,500 compounds, of which about 2,000 (36%) were called active. Roughly 18% stayed inconclusive and do not appear here. No stated cut-off is given here; in the data, active means normalized growth mostly below about 0.91 (no sharp cut-off); inconclusive means no clear call, values can overlap the other calls; inactive means mostly above about 0.92. This is one part of the list.
Assay: chemical genetic growth profiling, strain panel (AID 1159580);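 further: tested at 20 µM; growth read once vehicle control cultures reached saturation at 30 °C; 1 = growth at the plate median or of vehicle wells; lower values mean less growth of the strain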
Conditions: S. cerevisiae deletion strains, growth OD

Measured: normalized growth

NC1(C(=O)O)CCCC1
inactive: locus YAL013W, strain DEP1, hits give low values 1 | locus YAL021C, strain ccr4, hits give low values 1.01 | locus YAL026C, strain drs2, hits give low values 1.02 | locus YAL030W, strain snc1, hits give low values 1.02 | locus YBL061C, strain skt5, hits give low values 1.01 | locus YBR009C, strain hhf1, hits give low values 1 | locus YBR021W, strain FUR4, hits give low values 0.989 | locus YBR023C, strain chs3, hits give low values 1.02 | locus YBR171W, strain sec66, hits give low values 1.03 | locus YBR229C, strain ROT2, hits give low values 1.01 | locus YBR231C, strain swc5, hits give low values 1.02 | locus YBR279W, strain paf1, hits give low values 1.01 | locus YCL011C, strain gbp2, hits give low values 1.02 | locus YCL016C, strain dcc1, hits give low values 1.01 | locus YCL029C, strain bik1, hits give low values 1.02 | locus YCL061C, strain MRC1, hits give low values 1.02 | locus YCL069W, strain vba3, hits give low values 1.02 | locus YCR088W, strain abp1, hits give low values 1.02 | locus YDL005C, strain med2, hits give low values 1.01 | locus YDL035C, strain GPR1, hits give low values 1.01 | locus YDL040C, strain nat1, hits give low values 1.01 | locus YDL074C, strain BRE1, hits give low values 1.02 | locus YDL101C, strain DUN1, hits give low values 1 | locus YDL134C, strain PPH21, hits give low values 0.998 | locus YDL185W, strain tfp1, hits give low values 0.989 | locus YDL192W, strain arf1, hits give low values 0.998 | locus YDR001C, strain nth1, hits give low values 1.02 | locus YDR069C, strain doa4, hits give low values 1.03 | locus YDR101C, strain arx1, hits give low values 1.01 | locus YDR137W, strain rgp1, hits give low values 1 | locus YDR150W, strain NUM1, hits give low values 1.01 | locus YDR159W, strain sac3, hits give low values 0.995 | locus YDR162C, strain NBP2, hits give low values 1.01 | locus YDR195W, strain ref2 1.03 | locus YDR297W, strain sur2, hits give low values 1.01 | locus YDR318W, strain mcm21, hits give low values 0.996 | locus YDR334W, strain swr1, hits give low values 1.01 | locus YDR335W, strain msn5, hits give low values 1.01 | locus YDR388W, hits give low values 0.998 | locus YDR392W, strain spt3, hits give low values 1.01 | locus YDR502C, strain sam2, hits give low values 0.99 | locus YEL003W, strain gim4, hits give low values 1.02 | locus YEL037C, strain rad23, hits give low values 1.02 | locus YEL061C, strain CIN8 (second series), hits give low values 1.02 | locus YEL061C, strain CIN8, hits give low values 1.01 | locus YER015W, strain faa2, hits give low values 1.02 | locus YER016W, strain bim1, hits give low values 1.01 | locus YER110C, hits give low values 1 | locus YER111C, strain swi4, hits give low values 1.03 | locus YER155C, strain BEM2 (second series), hits give low values 1.07 | locus YER155C, strain BEM2, hits give low values 0.997 | locus YER167W, strain BCK2, hits give low values 1.01 | locus YFR010W, strain ubp6, hits give low values 1.02 | locus YGL078C, strain dbp3, hits give low values 0.989 | locus YGL086W, strain mad1, hits give low values 0.994 | locus YGL167C, strain pmr1, hits give low values 1.01 | locus YGL173C, strain kem1, hits give low values 1.02 | locus YGL227W, strain vid30, hits give low values 1.02 | locus YGL240W, strain doc1, hits give low values 1.04 | locus YGL248W, strain PDE1, hits give low values 1.01 | locus YGL253W, strain hxk2, hits give low values 1.02 | locus YGR135W, strain pre9, hits give low values 0.998 | locus YGR252W, strain gcn5, hits give low values 0.935 | locus YHR013C, strain ard1, hits give low values 1.07 | locus YHR027C, strain rpn1, hits give low values 1.01 | locus YHR030C, strain SLT2, hits give low values 1.01 | locus YHR079C, strain IRE1 (second series), hits give low values 0.996 | locus YHR079C, strain IRE1, hits give low values 1.04 | locus YHR094C, strain hxt1, hits give low values 0.998 | locus YHR129C, strain ARP1, hits give low values 1.01 | locus YHR142W, strain chs7, hits give low values 1.03 | locus YHR200W, strain rpn10, hits give low values 0.997 | locus YIL066C, strain RNR3, hits give low values 1.02 | locus YIL073C, strain SPO22, hits give low values 1.02 | locus YIL125W, strain kgd1, hits give low values 1 | locus YIR030C, strain dcg1, hits give low values 1.01 | locus YJL092W, strain hpr5, hits give low values 1.03 | locus YJL095W, strain BCK1 (second series), hits give low values 1.01 | locus YJL095W, strain BCK1, hits give low values 1.01 and 1.02 | locus YJL115W, strain asf1, hits give low values 1.03 | locus YJL129C, strain trk1, hits give low values 1.06 | locus YJL134W, strain LCB3, hits give low values 1.01 | locus YJL154C, strain vps35, hits give low values 1.02 | locus YJL164C, strain tpk1, hits give low values 1.02 | locus YJL166W, strain qcr8, hits give low values 1.02 | locus YJL168C, strain set2, hits give low values 0.994 | locus YJL187C, strain SWE1 (second series), hits give low values 1.01 | locus YJR043C, strain POL32, hits give low values 1 | locus YJR066W, strain TOR1, hits give low values 0.975
